TDP1 cell noCPT: qHTS for Inhibitors of human tyrosyl-DNA phosphodiesterase 1 (TDP1): qHTS in cells in absence of CPT; DT40 Tdp1-/- hTDP1 cells, no CPT, ATP luminescence, 48 h; Potency, µM (series often up to 46.2 µM), inactives show top-dose activity change, negative = growth inhibition, hits mostly inhibitors; actives 15% (n = 420,000); AID 686978, 2013; note: potency is the fitted concentration of half-maximal effect; nearly all actives have a fitted effect of over 55% in size
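Seeded 400 DT40-hTDP1 cells/well (vehicle DMSO, no 20 nM CPT); pinned compounds; ≥48 hr at 37 °C; CellTiter-Glo luminescence as viability measure.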
TDP1 cell CPT: DT40-hTDP1 cell growth loss with CPT. chicken DT40 Tdp1-/-;hTDP1 cells + 20 nM CPT, ATP luminescence, 48 h. Potency, µM (titrated, usually from 46.2 µM), inactives show top-dose activity change, negative = growth inhibition, actives largely listed as inhibitors. actives 12% (n = 420,000); note: potency is the fitted concentration of half-maximal effect; nearly all actives have a fitted effect of over 55% in size
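Cell growth measured by CellTiter-Glo luminescence after a minimum 48 h, 37 C compound exposure with 20 nM CPT in Tdp1-knockout DT40 cells stably expressing hTDP1, seeded 400/well; qHTS titration format.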
IL-1B inflam inh: inhibitors of inflammasome signaling (IL-1 beta secretion); THP-1 LPS/ATP IL-1B secretion, AlphaLISA, 16 h; active compounds read low; actives 4.7% (n = 360,000); AID 743279; activity change, % at 57.5 µM; in the data active = activity change below about -50%; inconclusive = mostly about -30% to -49%
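Secreted IL-1B measured by AlphaLISA bead assay after 16 h compound exposure of THP-1 cells; compounds (final up to 57.5 uM) added 1 h before LPS (250 ng/mL) and ATP (1.25 mM) stimulation; lower signal means less secretion.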
TDP1 block: TDP1 (human) enzyme inhibition; Q9NUW8; recombinant TDP1, AlphaScreen DNA substrate cleavage; actives 0.28% (n = 350,000); AID 485290; Potency, µM (top dose mostly 130 µM), inactives show at the highest dose activity change, negative = inhibition, actives largely listed as inhibitors; note: potency is the fitted concentration of half-maximal effect; nearly all actives have a fitted effect of over 40% in size
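AlphaScreen read-out: signal falls as enzyme removes the 3' tyrosine-FITC from a 5'-biotinylated DNA oligo (15 nM, 5 min, RT). Enzyme was E. coli-made recombinant Tdp1 at 1 nM, exposed to compound for 15 min beforehand; beads 10 ug/ml, 10 min.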
CtBP-E1A blk: CtBP/E1A binding inhibition; AlphaScreen GST-E1A/His-CtBP binding, 1536-well; active compounds read low; activity change, % (no concentration beside the values); actives 0.49% (n = 340,000); AID 651724; in the data active = activity change below about -65%; inconclusive = mostly about -30% to -63%
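Protein mix (5X: 125 nM each GST-E1A, His-CtBP) was incubated with pinned compound 2 h at 37 deg C in dark, in 50 mM Tris pH 8.0 buffer with 300 mM NaCl. Glutathione donor and nickel acceptor beads followed; AlphaScreen signal read after 1 h.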
Six1-Eya2 blk: blocks human Six1 binding to Eya2. activity change, % (concentration not given with the values). AID 651725. AlphaScreen GST-Six1/His-Eya2 binding, biochemical; active compounds read low. actives 0.56% (n = 360,000). Q15475+O00167; in the data active = activity change below about -65%; inconclusive = mostly about -30% to -63%
Target sequence (O00167 whole entry, looked up): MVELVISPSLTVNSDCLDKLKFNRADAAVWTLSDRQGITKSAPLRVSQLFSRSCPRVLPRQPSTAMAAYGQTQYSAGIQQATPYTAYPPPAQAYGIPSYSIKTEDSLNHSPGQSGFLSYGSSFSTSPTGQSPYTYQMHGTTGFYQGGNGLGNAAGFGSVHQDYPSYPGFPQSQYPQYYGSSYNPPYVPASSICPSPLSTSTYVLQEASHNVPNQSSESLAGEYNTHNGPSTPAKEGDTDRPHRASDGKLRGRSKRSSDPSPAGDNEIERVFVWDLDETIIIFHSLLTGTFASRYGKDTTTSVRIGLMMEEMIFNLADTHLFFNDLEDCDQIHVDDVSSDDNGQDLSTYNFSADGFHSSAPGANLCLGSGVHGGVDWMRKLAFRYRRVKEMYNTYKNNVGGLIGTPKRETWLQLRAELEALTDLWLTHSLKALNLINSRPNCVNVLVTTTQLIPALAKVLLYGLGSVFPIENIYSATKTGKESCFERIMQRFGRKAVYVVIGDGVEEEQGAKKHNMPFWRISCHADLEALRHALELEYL
Target sequence (Q15475 whole entry, looked up): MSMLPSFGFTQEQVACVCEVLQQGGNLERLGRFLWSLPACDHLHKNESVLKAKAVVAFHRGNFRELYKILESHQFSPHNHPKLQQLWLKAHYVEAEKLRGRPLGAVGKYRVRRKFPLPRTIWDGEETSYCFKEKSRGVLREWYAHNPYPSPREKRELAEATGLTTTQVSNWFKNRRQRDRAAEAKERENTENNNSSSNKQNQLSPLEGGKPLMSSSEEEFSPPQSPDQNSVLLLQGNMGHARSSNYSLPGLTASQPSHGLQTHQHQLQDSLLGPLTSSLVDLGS
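AlphaScreen with GST-Six1 and His-Eya2 (5X mix: 250 nM and 500 nM), glutathione donor and nickel acceptor beads; buffer 50 mM Tris pH 8.0, 300 mM NaCl, 1 mM TCEP; 1 h at 37 C in the dark.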
Numbers without * were called inactive; i = inactive; ? = inconclusive; nt = no result shown; [ ] = remark or other dose. An excerpt weighted towards active compounds, which were near 18% of everything screened. Unless noted, calls come from the whole dose curve; as a rule, active = well fitted curve in the direction sought with a large enough effect; inconclusive = small, poorly fitted or top-dose-only effect, or another doubt; inactive = no such curve, though single readings can be large; an effect the other way counts as inactive or inconclusive. % is set by controls: 0 for no effect and ±100 for the full control effect.

SMILES | TDP1 cell noCPT | TDP1 cell CPT | IL-1B inflam inh | TDP1 block | CtBP-E1A blk | Six1-Eya2 blk
C=CCSc1nc2ccccc2n2cnnc12 | ? | ? | -10 | nt | nt | -14
C=CC[C@@H](CC(=O)N(CCO)Cc1ccccc1)C(=O)N[C@H](COC(=O)[C@@H](CC=C)Cc1ccc(F)cc1)C(C)(C)C | 13µM* | 21µM* | -83* | 2% | 1 | -5
COc1ccc(Oc2c(OC)cc([N+](=O)[O-])c3ncccc23)cc1 | -13% | -3% | ? | nt | -4 | -14
Cc1cc2c(cc1C)-n1nnnc1C(N1CCCC1)C(=O)N2 (configuration not stated) | -29% | -16% | 3 | nt | 4 | 5
COc1ccc(CC(N)c2csc(NC(=O)c3cccc(OC(F)(F)F)c3)n2)cc1 (configuration not stated) | 12µM* | 15µM* | -60* | nt | -19 | -10
CCCCC/C=C\C/C=C\C/C=C\CCCCC(N)=O | nt | nt | nt | 7% | nt | nt
COC(=O)CN1CCN(C(=O)c2ccco2)CC1 | 4% | 1% | 8 | 2% | 11 | 1
C/C(=N\Nc1ccc(Cl)cc1)c1ccccn1 | -21% | ? | 16 | 8% | -10 | -16
Cc1ccc(CNC(=O)C2CC(c3ccccc3C(F)(F)F)=NO2)o1 (configuration not stated) | ? | ? | 14 | nt | nt | 4
COc1ccc(/C=C2\CCc3ccccc3C2=O)cc1CN1CCOCC1 | ? | ? | -10 | nt | ? | -8
S=C(NCCc1ccccc1)N/N=C/c1c(Cl)cccc1Cl | 16µM* | ? | 12 | 1% | -5 | -11
O=S(=O)(NCC(c1ccco1)N1CCN(c2ccc(F)cc2)CC1)c1ccc(F)cc1 (configuration not stated) | ? | 23µM* | 25 | 4% | 25 | -8
Cc1cc(C)n(-c2nc3ccccc3c(=O)n2OCC(=O)N(C)C)n1 | -22% | 8% | -2 | -3% | 2 | 15
CCOC(=O)CCCCC(=O)c1[nH]c(=O)[nH]c1C[n+]1ccccc1 | nt | nt | nt | 2% | nt | nt
O=C(Nc1ccc2nc(-c3ccccn3)c(-c3ccccn3)nc2c1)N1CCCC1 | ? | ? | nt | -4% | nt | nt
COc1ccc(S(=O)(=O)N2CCC(C(=O)NC(C)CCc3ccccc3)CC2)cc1 (configuration not stated) | -26% | -21% | nt | 0% | -3 | 3
COc1cc(/C=C(\C#N)C(=O)Nc2cccc(C(=O)O)c2)ccc1OCc1ccc(F)cc1 | -11% | -5% | 8 | 56µM* | -70* | -14
COc1ccc(-n2c(N)c(C(=O)NCc3ccco3)c3nc4ccccc4nc32)c(OC)c1 | ? | 23µM* | -18 | 1% | 2 | -8
CCn1nc(C)cc1C(=O)NC1CC(C)(C)Cc2c1cnn2-c1cccc(F)c1 (configuration not stated) | 16µM* | 21µM* | i | 4%[56.1 µM] | -1 | -4
CC(C)c1cc(C(C)C)c(S(=O)(=O)NC(c2ccccn2)C23CC2C3)c(C(C)C)c1 (configuration not stated) | 16µM* | ? | 22 | nt | ? | -8
COC1=C(OC)C(=O)C(Sc2ccc3ccccc3c2)=CC1=O | 1.3µM* | 1.3µM* | -104* | nt | -7 | -16
CC(NS(=O)(=O)c1ccc(OCC(=O)Nc2cccc([N+](=O)[O-])c2)cc1)c1ccccc1 (configuration not stated) | 21µM* | ? | -4 | 5% | -6 | -16
COCCNc1nc(-c2ccccc2CO)c2sc(-c3ccccc3)cc2n1 | 1.8µM* | 1.3µM* | 20 | nt | 7 | 1
COc1ccc2[nH]c(=O)c(CN(C)C(=O)c3ccncc3)cc2c1 | -3% | -6% | -6 | -6% | 8 | 4
COc1ccc(/C=C2\SC(=S)N(CCC(=O)NCCCn3ccnc3)C2=O)cc1 | 16µM* | ? | -27 | 7% | nt | -17
SMILES | TDP1 cell noCPT | TDP1 cell CPT | IL-1B inflam inh | TDP1 block | CtBP-E1A blk | Six1-Eya2 blk
O=C(c1ccc(CNS(=O)(=O)c2ccc(Br)cc2)cc1)N1CCCCCC1 | ? | 23µM* | -4 | 1% | -1 | 5
C/C=C/c1cccc(-c2nc(C(=O)NC3CCCC3)cc3c2[C@@H](CCO)N(S(=O)C(C)(C)C)C3)c1 (some centres not stated) | 18µM* | 26µM* | -4 | nt | -8 | -5
C/C(=N\NC(=O)c1cccc(S(=O)(=O)Nc2cccc(Cl)c2)c1)c1cccs1 | ? | ? | -5 | 8% | -10 | -5
COCC(COS(N)(=O)=O)Cc1ccccc1 (configuration not stated) | -9% | 4% | 24 | nt | 5 | 2
Cc1ccc2c(c1)/C(=C/c1ccccc1C)C(=O)N2 | ? | -30% | -100* | nt | -2 | -9
CC(=O)NC(c1cccc(F)c1)c1nc(-c2ccccc2)cs1 (configuration not stated) | -28% | ? | -2 | nt | 6 | 13
COc1ccc(OC)c(NC(=O)C2(C)CCN2Cc2ccccc2OC(F)F)c1 (configuration not stated) | 16µM* | ? | -17 | nt | -13 | -12
Cc1ccc(NC(=O)C2=CN3CCS(=O)(=O)N=C3C=C2)cc1 | 6% | 16% | -3 | 0% | -3 | 3
COc1ccc(CC2(CO)CCN(Cc3cnc(-c4ccccc4C)nc3)CC2)cc1 | 13µM* | ? | 4 | 5% | nt | -4
COc1ccc2c(CNCC(C)c3ccccc3)c(C(=O)O)n(Cc3ccc(F)cc3Cl)c2c1 (configuration not stated) | -12% | -17% | nt | 3% | nt | nt
C=CCc1ccc(OCCCN2CCCC(C)C2)c(OC)c1 (configuration not stated) | ? | -5% | 8 | -4% | -6 | 0
O=C(O)CCCC(=O)N1CCOCCOCCOCCOCC1 | 8% | 8% | -17 | nt | 3 | 5
O=C(Nc1ccccc1)OC1CCC2CC1CCC2OC(=O)Nc1ccccc1 (configuration not stated) | 12µM* | 13µM* | ? | -2% | -14 | -1
O=c1[nH]c(Nc2nc3ccccc3o2)nc2c1CCCC2 | 4.1µM* | 2.9µM* | -101* | 9% | 48 | 24
Cc1cccc2sc(NC(=O)C3CCN(S(=O)(=O)c4cc([N+](=O)[O-])ccc4Cl)CC3)nc12 | 16µM* | 18µM* | -76* | -3% | -7 | -13
c1cc2c(cc1-c1[nH]ncc1CN1C[C@H]3CC[C@H]1C3)OCO2 | -18% | 4% | 9 | -3% | 1 | 1

High-throughput results deposited in PubChem BioAssay by National Center for Advancing Translational Sciences (NCATS).
